Experimental data reported in the supplement of paper PMC6555819.

Columns and labels:
Test in all cases: PBM binding z-score (relative to random genomic background probes); higher = stronger binding; sequences stand for … in GC…GCGATTGACAGCGTAGAATGAAGG
[1] = system: FXR:RXRa (NR concentration 270 nM, RXRa partner concentration 90 nM)
Outline: (§1)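 Binding z-scores were set against random background probes. The data came from custom Agilent 4×180K protein-binding microarrays carrying double-stranded probes with 34-nt variable regions, incubated 1 h with ligand-free nuclear receptor dimers. Partner-specific antibodies detected binding, and scanned fluorescence was regression-normalized.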

[2] = system: LXRa:RXRa (NR concentration 270 nM, RXRa partner concentration 90 nM)
Outline: as §1

[3] = system: LXRa homodimer (NR concentration 270 nM)
Outline: as §1

[4] = system: LXRb:RXRa (NR concentration 270 nM, RXRa partner concentration 90 nM)
Outline: as §1

[5] = system: LXRb homodimer (NR concentration 270 nM)
Outline: as §1

[6] = system: PPARa:RXRa (NR concentration 270 nM, RXRa partner concentration 90 nM)
Outline: as §1

[7] = system: PPARg:RXRa (NR concentration 180 nM, RXRa partner concentration 90 nM)
Outline: as §1

[8] = system: PPARg:RXRa 270nM:90nM, anti-RXR (NR concentration 270 nM, RXRa partner concentration 90 nM)
Outline: as §1

[9] = system: PPARg:RXRa 30nM:10nM, anti-RXR (NR concentration 30 nM, RXRa partner concentration 10 nM)
Outline: as §1

[10] = system: PPARg:RXRa 90nM:30nM, anti-RXR (NR concentration 90 nM, RXRa partner concentration 30 nM)
Outline: as §1

[11] = system: PPARg:RXRa DBDmut IVT, anti-RXR (DBD mutation: RXRa K156A/R161A, NR concentration 270 nM, RXRa partner concentration 90 nM)
Outline: as §1

[12] = system: PPARg:RXRa IVT, anti-PPARg (NR concentration 270 nM, RXRa partner concentration 90 nM)
Outline: as §1

[13] = system: PPARg DBDmut:RXRa IVT, anti-PPARg (DBD mutation: PPARg1 K132A/R137A, NR concentration 270 nM, RXRa partner concentration 90 nM)
Outline: as §1

[14] = system: PPARg DBDmut IVT, anti-PPARg (DBD mutation: PPARg1 K132A/R137A, NR concentration 270 nM)
Outline: as §1

[15] = system: PPARg homodimer (NR concentration 180 nM)
Outline: as §1

[16] = system: PXR:RXRa (NR concentration 270 nM, RXRa partner concentration 90 nM)
Outline: as §1

[17] = system: PXR homodimer (NR concentration 270 nM)
Outline: as §1

[18] = system: RARa:RXR (NR concentration 270 nM, RXRa partner concentration 90 nM)
Outline: as §1

[19] = system: RARa homodimer (NR concentration 270 nM)
Outline: as §1

[20] = system: RARb:RXRa (NR concentration 270 nM, RXRa partner concentration 90 nM)
Outline: as §1

| Sequence | PBM binding z-score [1] | PBM binding z-score [2] | PBM binding z-score [3] | PBM binding z-score [4] | PBM binding z-score [5] | PBM binding z-score [6] | PBM binding z-score [7] | PBM binding z-score [8] | PBM binding z-score [9] | PBM binding z-score [10] | PBM binding z-score [11] | PBM binding z-score [12] | PBM binding z-score [13] | PBM binding z-score [14] | PBM binding z-score [15] | PBM binding z-score [16] | PBM binding z-score [17] | PBM binding z-score [18] | PBM binding z-score [19] | PBM binding z-score [20] |
| --- | --- | --- | --- | --- | --- | --- | --- | --- | --- | --- | --- | --- | --- | --- | --- | --- | --- | --- | --- | --- |
| ATCTCTAGGTAAGACTCAGTTCGGTGAAGAACGC | 0.336 | 0.318 | 0.624 | 0.144 | 0.85 | -0.0565 | -0.0259 | 0.127 | -0.00912 | 0.104 | 2.26 | 1.24 | 0.576 | 0.0505 | 0.778 | 0.179 | 0.754 | 0.0942 | 0.985 | 0.104 |
| CGAACTAGGTCTTCCAGGACAGTGAATACATTGA | 0.011 | -0.496 | 0.128 | -0.568 | -0.706 | 0.796 | 0.846 | 0.622 | -0.0415 | 0.143 | 4.68 | 3.48 | 0.439 | 0.129 | -0.375 | -0.421 | -0.138 | -0.242 | -0.331 | 0.384 |
| ATCTCTAGGTTAAGTTCAGTGAAAGATCGATAGA | 1.78 | 2.76 | 1.8 | 1.49 | 1.76 | 2.41 | 1.87 | 2.34 | 1.11 | 1.83 | 3.77 | 3.34 | 1.74 | 1.46 | 2.01 | 2.47 | 2.53 | 1.75 | 1.83 | 2.61 |
| TAGCCTAGGTCATTGGGACAGTATAGTACGCATC | 4.69 | 3.35 | 0.922 | 2.45 | 0.648 | 3.84 | 3.81 | 3.69 | 1.27 | 2.57 | 3.11 | 3.8 | 1.3 | 0.736 | 2.9 | 1.78 | -0.233 | 2.5 | 0.512 | 3.75 |
| ACAGACAGGTGATGGAGGTAACTCAGGCTATCAT | -0.104 | -0.199 | -0.062 | -0.121 | -0.598 | 0.109 | 0.789 | -0.241 | -0.252 | -0.291 | 0.108 | 0.744 | 0.159 | -0.142 | -0.281 | -0.304 | -0.184 | 0.033 | -0.0178 | 0.173 |
| TCTGCTACGTCAACGATGGTCAGCTAATCTGCTA | -0.231 | -0.136 | -0.622 | -0.384 | -0.541 | -0.191 | 0.00276 | 0.525 | 1.6 | 1.1 | 0.824 | -0.0517 | -0.273 | 0.303 | -1.54 | -0.555 | -0.856 | -0.492 | -1.62 | -0.0266 |
| AGTCAAAGTTCAGGACGAGGGAACGTAAAGCACG | 3.73 | 3.68 | 0.988 | 1.57 | 0.379 | 3.05 | 4.52 | 4.88 | 1.99 | 3.87 | -0.374 | 1.46 | 0.293 | 0.513 | 2 | 2.12 | 0.898 | 2.09 | 0.539 | 4.2 |
| CAAACTAGGTCAAGAGGTCAAAGACCGCTTCCCG | 7 | 6.25 | 5.13 | 5.46 | 1.47 | 6.65 | 10.1 | 8.53 | 7.38 | 8.62 | 8.33 | 8.34 | 1.4 | 0.266 | 5.54 | 5.94 | 1.78 | 7.58 | 1.89 | 5.61 |
| CCGACTAGGTTATGGGGCATTCAGGCAACGGTGA | 0.258 | 0.306 | 0.00117 | 0.464 | -0.646 | 1.81 | 3.22 | 4.17 | 1.77 | 3.95 | 3.02 | 3.3 | -0.895 | -0.581 | 1.05 | -0.0889 | -0.0769 | 0.303 | -0.167 | 0.869 |
| GCTATTAGTTGCAAGGGCAACCGAATGATTCTCG | 0.225 | 0.26 | -0.0244 | 0.193 | 0.0622 | 0.193 | 0.483 | 0.912 | 0.0952 | 0.546 | 0.729 | 0.0802 | -0.249 | -0.171 | 0.499 | 0.243 | 0.11 | -0.00266 | -0.474 | 1.37 |
| CCTTACGGGTCCCGAGGTTATAGCACGACGAGCG | 0.0402 | 0.394 | -0.262 | 0.124 | -0.6 | 0.95 | 0.635 | -0.283 | -0.617 | -0.745 | -1.26 | -0.545 | -0.471 | -1.66 | -0.111 | 0.32 | -0.277 | 0.482 | 0.138 | 0.514 |
| ACTATTAGTTTACTTAGGGCAACCGATACGACGC | 0.0954 | 0.173 | 0.422 | 0.0496 | 0.375 | 0.0302 | 0.985 | 0.261 | 0.394 | 0.541 | 0.826 | 0.924 | 0.857 | 1.39 | 0.166 | 0.669 | 1.14 | 0.64 | 0.904 | 1.04 |
| GATACATGGTCAGCTAGAGGCCAGAGTATGGAAA | -0.242 | -0.822 | -0.541 | -0.77 | -1.11 | -0.488 | 0.533 | -0.14 | -0.161 | -0.183 | -0.61 | 0.0448 | -1.36 | -0.885 | -0.578 | -0.344 | -0.0734 | -0.157 | -0.619 | 0.819 |
| CCTACTGGGCCAAAGGTCATTAATTCCAATGCTC | 4.33 | 4.53 | 3.47 | 4.65 | 0.938 | 6.19 | 12.5 | 10.3 | 12.4 | 12.4 | 5.16 | 6.79 | 0.543 | 0.388 | 4.75 | 5.26 | 2.61 | 5.93 | 2.26 | 4.25 |
